Records with an inconclusive call do not appear. Entries that show only a call come without a potency. Calls of active or inactive are those of the source. The call rests on the fitted dose curve; in most records, active means well fitted inhibition curve with a large enough effect; inconclusive means small, poorly fitted or top-dose-only effect; inactive means flat fitted curve, though single readings scatter.
biological target: Calcium and integrin-binding protein 1 (Homo sapiens) (UniProt Q99828); experiment: Primary qHTS for Identification of Calcium Integrin Binding Protein 1 (CIB1) Competitor (AID 1508620); settings: CIB1-GST / FITC-alphaIIb peptide fluorescence polarization; series mostly up to 114 µM; further: top concentration of the series differs between compounds
Sequence (Q99828 whole entry, looked up): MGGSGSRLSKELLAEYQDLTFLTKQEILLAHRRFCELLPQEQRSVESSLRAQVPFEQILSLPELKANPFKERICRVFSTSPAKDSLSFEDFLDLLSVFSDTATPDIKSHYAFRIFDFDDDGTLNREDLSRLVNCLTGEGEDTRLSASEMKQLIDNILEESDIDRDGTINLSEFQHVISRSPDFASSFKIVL
Summary of the method: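 Fluorescence polarization competition: GST-tagged CIB1 (1 uM final) preincubated with compound 15 min at room temperature, then FITC-labelled alphaIIb peptide (100 nM final) added. After 15 min at room temperature, polarization read at Ex 480/Em 540.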

Compound | Potency
NC(=O)C1CCN(c2nc(-c3ccccc3Br)cs2)CC1 | inactive
Cc1ccc(S(=O)(=O)N2CCN(c3nc(C#N)nc4ccccc34)CC2)cc1 | inactive
O=C(NCC#CCSc1nnc(-c2cccc3ccccc23)o1)c1cccs1 | inactive
O=C1c2ccccc2NC(c2ccc(-c3cccc(Cl)c3)o2)N1O (stereo not given) | inactive
CCOc1ccc(CCNC(=O)c2cc3ccccc3n2Cc2ccc(Cl)c(F)c2)cc1OCC | inactive
COc1cccc(-c2csc(N3CCC(C(N)=O)CC3)n2)c1 | inactive
Cn1nnnc1Sc1ncnc2scc(-c3cnc(N)nc3)c12 | inactive
Cc1cc(NC(=S)N2CCN(c3cccc(C(F)(F)F)c3)CC2)nc2ccccc12 | inactive
COc1cccc(NS(=O)(=O)c2ccc3c(c2)CCC(=O)N3)c1 | inactive
CC1=C(C(=O)Nc2nnc(-c3ccccc3)s2)C(c2nn(C)cc2Cl)N=C(Nc2nc3ccccc3o2)N1 (stereo not given) | inactive
c1ccc(CNc2ccc(N3CCOCC3)cc2)cc1 | inactive
Cn1nnnc1Sc1ncnc2scc(Br)c12 | inactive
C(=Nc1cccnc1)c1cccs1 | inactive
CC(=O)Nc1cc2c(s1)CNCC2 | inactive
O=C(Cn1nc(-c2ccc(OC(F)(F)F)cc2)ccc1=O)NCCc1ccccc1 | inactive
Cc1cccc(N2CCN(C(=S)Nc3cc(C)ccn3)CC2)c1 | inactive
CCC(C)N(C)C(=O)Cn1nc(-c2ccc(C)cc2)ccc1=O (stereo not given) | inactive
N#Cc1ccc(C[C@H](C(=O)O)N2C(=O)c3ccc(C(=O)O)cc3C2=O)cc1 | inactive
COc1ccc(C2Nc3ccccc3C(=O)N2Cc2cccc(Cl)c2)cc1COc1ccc(NC(C)=O)cc1 (stereo not given) | inactive
COc1ccc(C2Nc3ccccc3C(=O)N2Cc2ccc(C(F)(F)F)o2)cc1COc1c(C)cccc1C (stereo not given) | inactive

Compound | Potency
Cc1cc(C)n2ncc(C(=O)Nc3ccc4c(c3)OCCO4)c2n1 | inactive
COc1cc(O)c(C(CC(=O)N2CCC(Cc3ccccc3)CC2)c2ccc3c(c2)OCO3)c(OC)c1 (stereo not given) | inactive
NCCCCNc1ncnc2ccc(-c3ccc4c(c3)OCO4)cc12 | inactive
Oc1ccc(CNc2cccnc2)c2cccnc12 | inactive
O=C1Nc2ccccc2C1Cc1cc(Cl)c(O)c(Cl)c1 (stereo not given) | inactive
N#CN/C(=N\c1nnc(-c2ccncc2)s1)Nc1ccc(F)c(C(F)(F)F)c1 | inactive
CC(C)c1ccccc1-c1ncc(F)c(NCc2ccc(-n3ccnn3)cc2)n1 | inactive
COc1ccccc1-c1no[n+]([O-])c1C#N | inactive
Cc1cccc(-n2cnc3cc(C(=O)N4CCC(C#N)CC4)ccc32)c1 | inactive
COc1cc(F)c(S(=O)(=O)N2CCN(S(=O)(=O)c3cccc(NC(C)=O)c3)CC2)c(F)c1 | inactive
Cc1cc2c(s1)c1cnn(Cc3ccc(Cl)cc3)c(=O)c1n2C | inactive
COc1ccc(-c2nc3ccccc3c(=O)n2Cc2ccccc2)cc1CNc1ccc(NC(C)=O)cc1 | inactive
O=[S+]([O-])(c1ccc2c(c1)OCCO2)N1CCN([S+](=O)([O-])c2c(F)cc(F)cc2Br)CC1 | inactive
CC(=O)Nc1sc2c(c1-c1ccc(N(C)C)cc1)CCNC2 | inactive
NC(=O)c1cccc(C[C@H](C(=O)O)N2C(=O)c3ccc(C(=O)O)cc3C2=O)c1 | inactive
Cc1ccc(OCCn2c(CCNC(=O)/C=C/c3ccccc3)nc3ccccc32)cc1 | inactive
N#Cc1ccc(-c2ccc(NC(=O)c3cccs3)cn2)cc1 | inactive
N#CNC(=O)c1ccc(-n2cccc2/C=C2\NC(=O)N(CC(=O)Nc3cccc(F)c3)C2=O)cc1 | inactive
Cc1ccnc(NC(=S)NCCN(C)c2cccc(C(F)(F)F)c2)c1 | inactive
CC(C)(C)OC(=O)N1CCN(c2ccc(NCc3cnc(-c4ccc(C#N)cc4)s3)cc2)CC1 | inactive

Source: PubChem BioAssay (NCATS)
